Pf Dd2 inh: qHTS Primary assay for Inhibitors of Plasmodium falciparum Dd2 growth in vitro. P. falciparum Dd2 growth, SYBR Green, 72 h. Potency, µM (titrated, usually from 28.9 µM), usual class: inhibitors. 120,000 compounds, 4.3% hits. AID 1347417, 2020; active = well fitted inhibition curve with a large enough effect; also: nearly all actives have a fitted effect of over 65% in size
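Readout: SYBR Green fluorescence, 485 nm excitation, 535 nm emission, after ~16 h lysis at 37C. Before that, Dd2-infected red cells (2.5% hematocrit) grew 72 h with compound, 29 uM top final concentration.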
Each line names hits and unclear results; the compound was inactive in the other large screens. This excerpt belongs to a sample that is enriched for hits.

CCOC(=O)c1cnc2ccc(OC)cc2c1NCCc1ccccc1	Pf Dd2 inh 4µM
COCCCNC(=O)c1c(C)noc1-c1cc(OC)c(OC)c(OC)c1	none
COCCN1CC(CO)C2(CCN(Cc3ccc(C#N)cc3)CC2)C1 (stereo not drawn)	none
COc1ccc([C@H](C)NC(=O)c2c(C)noc2-c2cc(OC)c(OC)c(OC)c2)cc1	none
COc1ccc(C(=O)N2CCC3(CC2)N=C(c2cccc(Br)c2)NO3)cc1F	none
C[C@@]1(O)CCN(C(=O)CCCS(N)(=O)=O)C[C@@H]1Cc1ccccc1	none
O=C(CCCc1ccccc1)N1CCn2c(nnc2[C@@H]2C[C@@H](O)CN2Cc2ccccc2)C1	none
CCCS(=O)(=O)N1CCCC(C(=O)NCc2ccccc2)CCNC(=O)CC1 (stereo not drawn)	none
O=C(C1CC=CCC1)N1CCC(Cc2nncn2-c2ccccc2)CC1 (stereo not drawn)	none
CN1C(=O)[C@H]2CN(Cc3ccc(Cl)c(F)c3)C[C@H]2C1=O	none
COC(=O)N1CCCC2(C1)C(=NC1CCCC1)NC(=O)N2c1cc(F)cc(F)c1 (stereo not drawn)	none
Cc1ncccc1C(=O)N1CCCN(Cc2ccncc2)C(c2ccccc2)CC(=O)NCC1 (stereo not drawn)	Pf Dd2 inh 11.2µM
CN1C[C@@H](NC(=O)c2ccccn2)C[C@H]1c1nc(-c2ccc(Cl)cc2)no1	none
O=C(O)C[C@@H]1CCN(C(=O)Nc2ccc(OC(F)(F)F)cc2)C[C@@H]1CCN1CCOCC1	none
O=C(C1CC1)N1CCCC(c2nc(CCOCC3CCOCC3)no2)C1 (stereo not drawn)	none
COc1ccccc1Cn1c(C(C)NC(=O)OCc2ccccc2)nc2cccnc21 (stereo not drawn)	none
FC(F)(F)CN1C2CCC1CN(c1nncc3ccccc13)C2	none
Cc1cccc(OC[C@H]2C[C@@H](N)[C@H](O)[C@@H]2O)n1	none
Cc1nc(-c2ccco2)cc([C@H]2CN3CC[C@H]2C[C@@H]3CNCc2ccccc2)n1	Pf Dd2 inh 1.12µM
COc1cc(=O)n2c(c1C(=O)Nc1ccc(F)cc1Cl)CCCC2	none
CC(C)c1ccc(NC(=O)c2ccc3c(c2)CCCN3S(C)(=O)=O)cc1	none
CN(CCc1ccccn1)C(=O)c1cn(CCN2CCNCC2)nn1	none
CNC(=O)[C@@H]1CN(C(=O)Cc2cccc(Cl)c2)C[C@H]1CO	none
CCOc1ccccc1C(=O)NC1CCN(c2cc(-c3ccc(Cl)cc3)[nH]n2)C1 (stereo not drawn)	none
CN1C[C@@H](NC(=O)Nc2ccc(Cl)cc2)C[C@H]1c1nc(-c2ccc(F)cc2)no1	Pf Dd2 inh 14µM
COc1cc(C(=O)NC(c2ccc(Cl)cc2)c2cc(Cl)c3cccnc3c2O)cc(OC)c1OC (stereo not drawn)	Pf Dd2 inh 2.8µM
CCn1cc(C(=O)N2CCc3cc(S(=O)(=O)NCC4CCCO4)ccc3C2)cn1 (stereo not drawn)	none
COc1cccc(CC(=O)N2CCCN(S(C)(=O)=O)C(c3ccccc3)CC(=O)NCC2)c1 (stereo not drawn)	none
COc1cccc(CN2C[C@@H](COCC3CC3)[C@H](c3ccncc3)C2)n1	Pf Dd2 inh 11µM
COc1cccc(-c2nnnn2[C@H]2CO[C@H]3[C@@H]2OC[C@@H]3NC(=S)Nc2ccc(F)cc2)c1	none
COCC(=O)NC[C@H]1C[C@@H]2CCN1C[C@@H]2c1cc(-c2ccccc2)nc(C)n1	none
CCOCc1cc(CN2CCN(c3cccc(Cl)c3)CC2)c(O)c2ncccc12	Pf Dd2 inh 2.82µM
Cc1ccc(C(=O)N2CCCN(Cc3ccncc3)C(c3ccccc3)CC(=O)NCC2)cn1 (stereo not drawn)	none
COc1ccc(C(=O)Nc2cc(C(F)(F)F)ccc2N2CCN(c3ccccc3)CC2)cc1OC	none
Cc1cc(Cl)ccc1-c1ccc(C=O)cc1	none
Cc1cccc(NC(=O)C2CCN(C(=O)c3ncn4c3COC(c3ccccc3)C4)CC2)c1 (stereo not drawn)	none
O=C(NCc1cccc(Br)c1)c1ccc(NC(=O)N2CCCCc3ccccc32)cc1	none
C#CC(C)(C)NS(=O)(=O)c1cc(-c2nnc(Nc3ccc(C)cc3)c3ccccc23)ccc1C	Pf Dd2 inh 5µM
C#CCOc1ccc(-c2nnc(Nc3ccc(NC(C)=O)cc3)c3ccccc23)cc1	none
COc1ccc(N2CCN(C(=O)c3c(OC)cc(=O)n4c3CCCC4)CC2)cc1	none
CCOc1ccc(CC(=O)N2CCCN(c3cc(-c4ccc(F)cc4)[nH]n3)CC2)cc1OCC	none
NCc1cn[nH]c1-c1ccccc1	none
CCCS(=O)(=O)N1CCCN(Cc2ccncc2)C(c2ccccc2)CC(=O)NCC1 (stereo not drawn)	Pf Dd2 inh 14.1µM
COCC(=O)N[C@@H]1CN(Cc2ccccc2F)C[C@H]1CO	none
CN(C)c1ccc(CN2Cc3[nH]cnc3C[C@H]2C(=O)N2CCC(Cc3ccccc3)CC2)cc1	none
CCn1ccc(C(=O)N2CCOc3ccc(CCC(N)=O)cc3C2)n1	none
O=C(c1cccc(Cl)c1)N1CCC(N2CC3CCCN3C2=O)CC1 (stereo not drawn)	none
C=CCC1(CO)CCCN(CCOc2ccc(C)cc2Cl)C1 (stereo not drawn)	Pf Dd2 inh 8.9µM
CS(=O)(=O)N1CCC(c2nnc3n2C(C(=O)O)CC3)CC1 (stereo not drawn)	none
NCc1cccc(-c2cc(C(F)(F)F)ccc2Cl)c1	Pf Dd2 inh 10µM
CNC(=O)N1CCCCCCNC(=O)[C@@H]2CCCC[C@@H]21	none
Cc1nc(-c2cccs2)cc([C@H]2CN3CC[C@H]2C[C@@H]3COC(=O)NC2CCCCC2)n1	none
O=C(NCCc1ccccc1)c1ccc(CSc2nc3ccncc3n2Cc2ccc(F)cc2)cc1	Pf Dd2 inh 7.1µM
CCOC(=O)c1c(NC(=O)CSc2nc(-c3ccccc3)cc(C(F)(F)F)n2)sc(C)c1C	none
CCn1ccnc1CN1CCCC(CNC(=O)c2cccc(OC)c2OC)C1 (stereo not drawn)	none
Cc1nc2ccccc2c(=O)n1-c1ccc(NC(=O)c2ccc([N+](=O)[O-])cc2)cc1	none
O=c1c(-c2cccc(C(F)(F)F)c2)ccc2n1C[C@H]1C[C@@H]2CN(S(=O)(=O)c2ccccc2)C1	none
Cc1cc(-c2nc(C3CCOC3)no2)c2ccccc2n1 (stereo not drawn)	none
COc1ccc(CN2Cc3[nH]nc(-c4ccccc4OC)c3CC2=O)cc1	none
CC(=O)Nc1ccc(CN2CCn3c(nnc3-c3cccnc3)C2)cc1	none
N#Cc1cccc(NC(=S)N[C@H]2CO[C@H]3[C@@H]2OC[C@@H]3n2nnnc2Oc2cccc(N3CCOCC3)c2)c1	Pf Dd2 inh 8.9µM
COCc1ccc(C(=O)N2CCN(CCO)CC(O)C2)cc1 (stereo not drawn)	none
O=C(CC1CCN(C(=O)C2CCCC2)C1)N1CCOCC1 (stereo not drawn)	none

Screening data (PubChem BioAssay)
